High-throughput results as filed in PubChem BioAssay.
SW480 rereplic: A quantitative high throughput screen for small molecules that induce DNA re-replication in SW480 colon adenocarcinoma cells; SW480 DNA re-replication, Hoechst DNA content imaging, 48 h; Potency, µM (highest dose often 46.1 µM), usual class: activators; hit rate 1.8% among 340,000; AID 624297, 2012; note: nearly all actives have a fitted effect of over 55% in size
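SW480 cells exposed to compounds for 48 hr at 37 C, 5% CO2, then Hoechst-stained 40 min. Nuclear DNA content imaged by fluorescence scanning (405 nm excitation, 500-530 nm emission); re-replication scored as increased high-intensity nuclei.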
S2 tox: Viability Counterscreen for Primary qHTS for Inhibitors of ATXN expression | S2 cells (HEK-293 line with an ATXN2-luciferase reporter) viability, CellTiter-Fluor protease fluorescence, 24 h | Potency, µM (doses to about 56.7 µM), usual class: cytotoxic | hit rate 0.49% among 400,000; note: nearly all actives have a fitted effect of over 40% in size
IL1B secr inh: qHTS for Inhibitors of Inflammasome Signaling: IL-1-beta AlphaLISA Primary Screen; THP-1 LPS/ATP IL-1B secretion, AlphaLISA, 16 h; stronger effect = lower value; activity change, % at 57.5 µM; hit rate 4.7% among 360,000; AID 743279, 2014; in the data active = activity change below about -50%; inconclusive = mostly about -30% to -49%
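Secreted IL-1B measured by AlphaLISA bead assay after 16 h compound exposure of THP-1 cells; compounds (final up to 57.5 uM) added 1 h before LPS (250 ng/mL) and ATP (1.25 mM) stimulation; lower signal means less secretion.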
MCF10A rereplic: A quantitative high throughput screen for small molecules that induce DNA re-replication in MCF 10a normal breast cells | Potency, µM (titrated, usually from 46.1 µM), hits mostly activators | hit rate 2.9% among 350,000 | MCF 10A DNA re-replication, Hoechst nuclear intensity, 48 h | AID 624296, 2012; note: nearly all actives have a fitted effect of over 50% in size
ATXN2 expr inh: Primary qHTS for Inhibitors of ATXN expression; Potency, µM (series often up to 57 µM), most hits filed as inhibitors; AID 1745845, 2022; HEK-293 ATXN2-luciferase reporter, luminescence, 24 h; hit rate 0.72% among 360,000; note: nearly all actives have a fitted effect of over 55% in size
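qHTS (up to 57 uM final) was run with 24 h compound exposure of reporter cells at 37 °C. Each well was multiplexed: SteadyGlo luminescence measured ATXN2-luciferase expression after a fluorogenic Gly-Phe-AFC viability readout (25 uM final).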
PINK1 modulator: A Quantitative High throughput Screen to Identify Chemical Modulators of PINK1 Expression. PINK1 immunofluorescence, high-content cytometry, 24 h. Potency, µM (titrated, usually from 76.6 µM), hits mostly activators. hit rate 0.2% among 410,000. AID 624263, 2012; active = well fitted activation curve with a large enough effect; inconclusive = small, poorly fitted or top-dose-only effect; cell line not stated here; note: nearly all actives have a fitted effect of over 65% in size
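Fluorescence from anti-PINK1 antibody, together with nuclear and cell stains, was scanned on a laser-scanning cytometer. Before staining, stable-line cells were incubated 24 hours with compounds at 5 concentrations; primary antibody 12 h at 10 degrees C.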
Numbers stand for hits; 0 = inactive; ? = inconclusive; - = no result given; ! = not confirmed by another sample; [ ] = another dose, or the depositor's remark. Compounds with a hit are over-represented: about 7.1% of the library has one in this group of screens. Unless noted, calls come from the whole dose curve; as a rule, active = well fitted curve in the direction sought with a large enough effect; inconclusive = small, poorly fitted or top-dose-only effect, or another doubt; inactive = no such curve, though single readings can be large; an effect the other way counts as inactive or inconclusive.

SMILES	SW480 rereplic	S2 tox	IL1B secr inh	MCF10A rereplic	ATXN2 expr inh	PINK1 modulator
CC(C)c1nn2c(=O)cc(COC(=O)c3cccc(NC(=O)c4ccccc4F)c3)nc2s1	-	-	-	-	-	0
O=C(CCCN1C(=O)/C(=C/c2ccccc2Cl)SC1=S)NNC(=O)c1ccc(Cl)cc1	0	0	0	0	?	0
Cc1cc(C)cc(NC(=O)C2CC(=O)N(c3ccccc3)C2)c1 (centres undefined)	-	0	-	-	0	0
Cc1nnsc1S(=O)c1ccc(Cl)cc1 (centres undefined)	?	0	0	0	-	0
C[C@H](CO)N1C[C@H](C)[C@@H](CN(C)S(=O)(=O)c2ccccc2)Oc2c(NC(=O)Nc3ccc4c(c3)OCO4)cccc2C1=O	0	?	-61	0	0	0
O=c1cc(-c2ccccc2)nc(Sc2ccc([N+](=O)[O-])cc2[N+](=O)[O-])[nH]1	0	0	-62.9	?	0	0
CCC(=O)Nc1cccc(C(=O)/C=C/c2ccccc2)c1	?	?	-117.4	8.2µM	?	0
CC(Cc1ccc(O)c(O)c1)C(C)Cc1ccc(O)c(O)c1 (centres undefined)	0.37µM!	?	-75	?	0	?
C=CCN1C[C@H](C(=O)N(CCCN(C)C)C(=O)NCC)C[C@@H]2c3cccc4[nH]cc(c34)C[C@H]21	-	?	-	-	0	-
Cc1cccc(C)c1-c1ccc(CN2C(CC(C)C)C(=O)N(Cc3cn(CCO)nn3)CCS2(=O)=O)cc1 (centres undefined)	0	31.6µM	-56.7	?	28.2µM	0
CC(C)c1ccc(C(C)NC(=S)NC2CCCCC2)cc1 (centres undefined)	0	0	0	?	0	?
CCOC(=O)c1ccc(OCCN2C[C@H](O)[C@@H](O)[C@H](O)[C@H]2CO)cc1	-	0	-	-	0	-
CCOC(=O)CNC(=O)Cn1c(C)cc2ccccc2c1=O	0	0	-65	0	0	0
CCN(CC)CCCNC(=O)c1cc2nc(-c3ccccc3)cc(C(F)(F)F)n2n1	0	0	0	1µM	0	0
Clc1ccc(Cn2c(-c3cccnc3Cl)nc3ccccc32)cc1	0	0	0	0	?	0
Cc1c(C(=O)OCC(C)C)[nH]c2c1C(=O)CC(c1ccco1)C2 (centres undefined)	0.517µM	?	0	18.4µM	0	0
O=C(Nc1ccc2nc(SCC(=O)N3CCc4ccccc43)sc2c1)c1ccccc1	-	-	-	-	-	0
Cc1cccc(CCNC(=O)c2ccc3c(c2)N(Cc2ccccc2F)C(=O)c2ccccc2S3)c1	-	-	-	-	-	0
CCCCN(C)CCCNC(=O)Cn1ncc2c3ccccc3n(Cc3ccccc3F)c2c1=O	-	0	-	-	0	0
CC(Oc1ccc2ccccc2c1)C(=O)NNC(=O)Nc1ccccc1F (centres undefined)	0	0	-50.3	0	0	0
CCN1C=CC(=C2C(=O)c3ccccc3C2=O)C=C1	0	?	?	0	1.12µM	0
CON(c1nc(Cl)nc(N(C)C)n1)S(=O)(=O)c1ccc(C)cc1	?	0	-63	?	?	0
COc1ccccc1NC(=O)CSc1cn(CC(=O)N2CCCC2)c2ccccc12	-	0	-	-	0	0
Clc1ccc(C2=CSC3=NCCN23)c(Cl)c1	0	0	-51	0	0	0
CC(C)(C)OC(=O)NCc1ccc(CNC(=O)c2nc[nH]c2C(=O)N2CCN(C(=O)OC(C)(C)C)CC2)cc1	0	17.8µM	0	0	?	0
COc1ccc2nc(C)cc(SCC(=O)N/N=C/c3cccc4ccccc34)c2c1	4.61µM	-	-56.3	3.66µM	?	0
O=S(=O)(Nc1ccc(-c2ccc(N3CCCC3)nn2)cc1)c1cc(F)ccc1F	-	0	-	-	0	0
